Records with an inconclusive call do not appear. Active and inactive are the calls of the source. The rule behind the calls is not given here.
experiment: caspase 3/7 activation in LOX IMVI melanoma cells, dose response, mechanism study for HRAS target identification, cell-based, luminescence, multiple timepoints, dry powder (AID 652072); settings: caspase 3/7 luminescence, apoptosis; series mostly up to 35 µM

outcome, inactive:
CCC(=O)N(c1ccc(OC)c(Cl)c1)C(C(=O)NCCc1ccccc1)c1cccs1 (centres undefined)
Cc1onc(C(=O)N2CCN(C(c3ccc(Cl)cc3)c3ccc(Cl)cc3)CC2)c1[N+](=O)[O-]
Cc1onc(C(=O)N2CCN(C(c3ccc(Cl)cc3)c3ccc(OCCOCCOCCNC(=O)OC(C)(C)C)cc3)CC2)c1[N+](=O)[O-] (centres undefined)
C#CCCCC(=O)NCCOCCOCCOc1ccc(N(C(=O)CCl)C(C(=O)NCCc2ccccc2)c2cccs2)cc1Cl (centres undefined)
